Experimental data reported in PubChem BioAssay AID1159580 (chemical genetic matrix, 2015).
“And” between values parts separate entries of the source, which are not always exact repeats. Equal values may be shown once. The whole screen tested about 5,500 compounds, of which about 2,000 (36%) were called active. Roughly 18% stayed inconclusive and do not appear here. Cut-off read from the data, not from the text of the source: active = normalized growth mostly below about 0.91 (no sharp cut-off); inconclusive = no clear call, values can overlap the other calls; inactive = mostly above about 0.92. The list shows a part of the results.

Test: chemical genetic growth profiling, strain panel (AID 1159580);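 note: tested at 20 µM; growth read once vehicle control cultures reached saturation at 30 °C; 1 = growth at the plate median or of vehicle wells; lower values mean less growth of the strain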
Conditions: S. cerevisiae deletion strains, growth OD

Measured: normalized growth

COc1ccc(C[C@H]2NC[C@H](O)[C@H]2OC(C)=O)cc1
inactive: locus YBR021W, strain FUR4, stronger effect = lower value 1.05 | locus YBR171W, strain sec66, stronger effect = lower value 1 | locus YBR229C, strain ROT2, stronger effect = lower value 1.01 | locus YCL029C, strain bik1, stronger effect = lower value 0.961 | locus YDL040C, strain nat1, stronger effect = lower value 1 | locus YDL185W, strain tfp1, stronger effect = lower value 0.993 | locus YDR001C, strain nth1, stronger effect = lower value 0.964 | locus YDR137W, strain rgp1, stronger effect = lower value 0.942 | locus YDR159W, strain sac3, stronger effect = lower value 1.09 | locus YDR335W, strain msn5, stronger effect = lower value 0.927 | locus YEL003W, strain gim4, stronger effect = lower value 0.984 | locus YEL061C, strain CIN8 (second series), stronger effect = lower value 0.937 | locus YER110C, stronger effect = lower value 1 | locus YER111C, strain swi4, stronger effect = lower value 0.981 | locus YER155C, strain BEM2 (second series), stronger effect = lower value 0.938 | locus YER155C, strain BEM2, stronger effect = lower value 1.01 | locus YGL078C, strain dbp3, stronger effect = lower value 0.981 | locus YGL167C, strain pmr1, stronger effect = lower value 1.02 | locus YGL227W, strain vid30, stronger effect = lower value 0.989 | locus YGL240W, strain doc1, stronger effect = lower value 0.994 | locus YHR079C, strain IRE1, stronger effect = lower value 0.921 | locus YHR094C, strain hxt1, stronger effect = lower value 1 | locus YHR142W, strain chs7, stronger effect = lower value 0.92 | locus YIL125W, strain kgd1, stronger effect = lower value 1.01 | locus YJL115W, strain asf1, stronger effect = lower value 1.02 | locus YJL134W, strain LCB3, stronger effect = lower value 1.02 | locus YJL154C, strain vps35, stronger effect = lower value 1.01 | locus YJL168C, strain set2, stronger effect = lower value 1.01 | locus YJR066W, strain TOR1, stronger effect = lower value 0.911
active: locus YAL013W, strain DEP1, stronger effect = lower value 0.0582 | locus YAL021C, strain ccr4, stronger effect = lower value 0.397 | locus YAL026C, strain drs2, stronger effect = lower value 0.762 | locus YAL030W, strain snc1, stronger effect = lower value 0.713 | locus YBL061C, strain skt5, stronger effect = lower value 0.803 | locus YBR009C, strain hhf1, stronger effect = lower value 0.516 | locus YBR023C, strain chs3, stronger effect = lower value 0.823 | locus YBR231C, strain swc5, stronger effect = lower value 0.648 | locus YBR279W, strain paf1, stronger effect = lower value 0.869 | locus YCL011C, strain gbp2, stronger effect = lower value 0.659 | locus YCL016C, strain dcc1, stronger effect = lower value 0.791 | locus YCL069W, strain vba3, stronger effect = lower value 0.904 | locus YCR088W, strain abp1, stronger effect = lower value 0.835 | locus YDL005C, strain med2, stronger effect = lower value 0.122 | locus YDL035C, strain GPR1, stronger effect = lower value 0.222 | locus YDL074C, strain BRE1, stronger effect = lower value 0.242 | locus YDL101C, strain DUN1, stronger effect = lower value 0.306 | locus YDL134C, strain PPH21, stronger effect = lower value 0.533 | locus YDL192W, strain arf1, stronger effect = lower value 0.447 | locus YDR069C, strain doa4, stronger effect = lower value 0.117 | locus YDR101C, strain arx1, stronger effect = lower value 0.874 | locus YDR150W, strain NUM1, stronger effect = lower value 0.656 | locus YDR162C, strain NBP2, stronger effect = lower value 0.0621 | locus YDR195W, strain ref2 0.698 | locus YDR297W, strain sur2, stronger effect = lower value 0.838 | locus YDR318W, strain mcm21, stronger effect = lower value 0.7 | locus YDR334W, strain swr1, stronger effect = lower value 0.901 | locus YDR388W, stronger effect = lower value 0.161 | locus YDR392W, strain spt3, stronger effect = lower value 0.622 | locus YDR502C, strain sam2, stronger effect = lower value 0.734 | locus YEL037C, strain rad23, stronger effect = lower value 0.895 | locus YEL061C, strain CIN8, stronger effect = lower value 0.598 | locus YER015W, strain faa2, stronger effect = lower value 0.81 | locus YER016W, strain bim1, stronger effect = lower value 0.9 | locus YER167W, strain BCK2, stronger effect = lower value 0.704 | locus YFR010W, strain ubp6, stronger effect = lower value 0.104 | locus YGL086W, strain mad1, stronger effect = lower value 0.501 | locus YGL173C, strain kem1, stronger effect = lower value 0.885 | locus YGL248W, strain PDE1, stronger effect = lower value 0.298 | locus YGL253W, strain hxk2, stronger effect = lower value 0.575 | locus YGR078C, strain PAC10, stronger effect = lower value 0.523 | locus YGR135W, strain pre9, stronger effect = lower value 0.272 | locus YGR229C, strain SMI1, stronger effect = lower value 0.0868 | locus YGR252W, strain gcn5, stronger effect = lower value 0.68 | locus YHR013C, strain ard1, stronger effect = lower value 0.336 | locus YHR027C, strain rpn1, stronger effect = lower value 0.717 | locus YHR079C, strain IRE1 (second series), stronger effect = lower value 0.916 | locus YHR129C, strain ARP1, stronger effect = lower value 0.831 | locus YHR200W, strain rpn10, stronger effect = lower value 0.494 | locus YIL066C, strain RNR3, stronger effect = lower value 0.258 | locus YIL073C, strain SPO22, stronger effect = lower value 0.119 | locus YIR030C, strain dcg1, stronger effect = lower value 0.919 | locus YJL092W, strain hpr5, stronger effect = lower value 0.89 | locus YJL095W, strain BCK1 (second series), stronger effect = lower value 0.84 | locus YJL129C, strain trk1, stronger effect = lower value 0.479 | locus YJL164C, strain tpk1, stronger effect = lower value 0.622 | locus YJL166W, strain qcr8, stronger effect = lower value 0.622 | locus YJL187C, strain SWE1 (second series), stronger effect = lower value 0.32 | locus YJR043C, strain POL32, stronger effect = lower value 0.524 | locus YJR075W, strain HOC1, stronger effect = lower value 0.174
0.133 (active) and 0.945 (inactive): locus YHR030C, strain SLT2, stronger effect = lower value
0.596 (active) and 0.961 (inactive): locus YJL095W, strain BCK1, stronger effect = lower value
